Data from PubChem BioAssay AID1159580 (chemical genetic matrix, 2015).
Out of some 5,500 compounds screened, about 2,000 (36%) were called active. Not shown: some 18% with an inconclusive outcome. No stated cut-off is given here; in the data, active means normalized growth mostly below about 0.91 (no sharp cut-off); inconclusive means no clear call, values can overlap the other calls; inactive means mostly above about 0.92. This is one part of the list.

Assay: chemical genetic growth profiling, strain panel (AID 1159580);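 further: tested at 20 µM; growth read once vehicle control cultures reached saturation at 30 °C; 1 = growth at the plate median or of vehicle wells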
Conditions: S. cerevisiae deletion strains, growth OD
[1] = locus YAR019C, strain CDC15, stronger effect = lower value
[2] = locus YBL105C, strain PKC1, stronger effect = lower value
[3] = locus YBR135W, strain CKS1, stronger effect = lower value
[4] = locus YBR136W, strain MEC1, stronger effect = lower value
[5] = locus YBR160W, strain CDC28, stronger effect = lower value
[6] = locus YDL017W, strain CDC7, stronger effect = lower value
[7] = locus YDL028C, strain MPS1, stronger effect = lower value
[8] = locus YDL101C, strain DUN1, stronger effect = lower value
[9] = locus YDL108W, strain KIN28, stronger effect = lower value
[10] = locus YDL132W, strain cdc53, stronger effect = lower value
[11] = locus YDL214C, strain PRR2, stronger effect = lower value
[12] = locus YDR052C, strain DBF4, stronger effect = lower value
[13] = locus YDR054C, strain cdc34, stronger effect = lower value
[14] = locus YDR226W, strain ADK1, stronger effect = lower value
[15] = locus YDR477W, strain SNF1, stronger effect = lower value
[16] = locus YER123W, strain YCK3, stronger effect = lower value
[17] = locus YER133W, strain GLC7, stronger effect = lower value
[18] = locus YFL009W, strain cdc4, stronger effect = lower value
[19] = locus YFL029C, strain CAK1, stronger effect = lower value
[20] = locus YFR003C, strain YPI1, stronger effect = lower value
[21] = locus YFR019W, strain FAB1, stronger effect = lower value
[22] = locus YFR028C, strain CDC14, stronger effect = lower value
[23] = locus YGR040W, strain KSS1, stronger effect = lower value
[24] = locus YGR052W, strain FMP48, stronger effect = lower value
[25] = locus YGR092W, strain DBF2, stronger effect = lower value
[26] = locus YHR030C, strain SLT2, stronger effect = lower value
[27] = locus YHR079C, strain IRE1, stronger effect = lower value
[28] = locus YHR082C, strain KSP1, stronger effect = lower value
[29] = locus YHR205W, strain SCH9, stronger effect = lower value
[30] = locus YIL147C, strain SLN1, stronger effect = lower value
[31] = locus YJL095W, strain BCK1, stronger effect = lower value
[32] = locus YJL128C, strain PBS2, stronger effect = lower value
[33] = locus YJL157C, strain FAR1, stronger effect = lower value
[34] = locus YJR016C, strain ILV3, stronger effect = lower value
[35] = locus YJR066W, strain TOR1 (second series), stronger effect = lower value
[36] = locus YJR066W, strain TOR1, stronger effect = lower value
[37] = locus YKL048C, strain ELM1, stronger effect = lower value
[38] = locus YKL067W, strain YNK1, stronger effect = lower value
[39] = locus YKL193C, strain SDS22, stronger effect = lower value
[40] = locus YKL203C, strain TOR2, stronger effect = lower value
[41] = locus YLR113W, strain HOG1, stronger effect = lower value
[42] = locus YLR133W, strain CKI1, stronger effect = lower value
[43] = locus YLR403W, strain SFP1, stronger effect = lower value
[44] = locus YML070W, strain DAK1, stronger effect = lower value
[45] = locus YMR001C, strain CDC5, stronger effect = lower value
[46] = locus YMR205C, strain PFK2 (second series), stronger effect = lower value
[47] = locus YMR277W, strain FCP1, stronger effect = lower value
[48] = locus YNL006W, strain LST8, stronger effect = lower value
[49] = locus YNL020C, strain ARK1, stronger effect = lower value
[50] = locus YNL161W, strain CBK1, stronger effect = lower value
[51] = locus YNL183C, strain NPR1, stronger effect = lower value
[52] = locus YNL207W, strain RIO2, stronger effect = lower value
[53] = locus YNL222W, strain SSU72, stronger effect = lower value
[54] = locus YNL307C, strain MCK1 (second series), stronger effect = lower value
[55] = locus YOL078W, strain AVO1, stronger effect = lower value
[56] = locus YOL136C, strain PFK27, stronger effect = lower value
[57] = locus YOR061W, strain CKA2, stronger effect = lower value
[58] = locus YOR119C, strain RIO1, stronger effect = lower value
[59] = locus YOR231W, strain MKK1, stronger effect = lower value
[60] = locus YOR329C, strain SCD5, stronger effect = lower value
[61] = locus YPL031C, strain PHO85, stronger effect = lower value
[62] = locus YPL153C, strain RAD53, stronger effect = lower value
[63] = locus YPL204W, strain HRR25, stronger effect = lower value
[64] = locus YPL209C, strain IPL1, stronger effect = lower value
[65] = locus YPL256C, strain CLN2, stronger effect = lower value
[66] = locus YPR025C, strain CCL1, stronger effect = lower value
[67] = locus YPR106W, strain ISR1, stronger effect = lower value
[68] = locus YPR111W, strain DBF20, stronger effect = lower value
[69] = strain NNK1, stronger effect = lower value
[70] = strain TSCII, stronger effect = lower value
[71] = locus YAL013W, strain DEP1, stronger effect = lower value
[72] = locus YBR229C, strain ROT2, stronger effect = lower value
[73] = locus YDR150W, strain NUM1, stronger effect = lower value
[74] = locus YEL061C, strain CIN8, stronger effect = lower value
[75] = locus YGR078C, strain PAC10, stronger effect = lower value
[76] = locus YHR087W, strain rtc3, stronger effect = lower value
[77] = locus YJR043C, strain POL32, stronger effect = lower value
[78] = locus YJR075W, strain HOC1, stronger effect = lower value
[79] = locus YLR039C, strain RIC1, stronger effect = lower value
[80] = locus YLR058C, strain SHM2 (second series), stronger effect = lower value
[81] = locus YLR085C, strain ARP6, stronger effect = lower value
[82] = locus YLR262C, strain YPT6, stronger effect = lower value
[83] = locus YML094W, strain GIM5, stronger effect = lower value
[84] = locus YMR219W, strain ESC1, stronger effect = lower value
[85] = locus YMR263W, strain SAP30, stronger effect = lower value
[86] = locus YNL153C, strain GIM3, stronger effect = lower value
[87] = locus YNL298W, strain CLA4 (second series), stronger effect = lower value
[88] = locus YNL322C, strain KRE1, stronger effect = lower value
[89] = locus YNR030W, strain Alg12, stronger effect = lower value
[90] = locus YPL055C, strain LGE1, stronger effect = lower value
[91] = locus YPL241C, strain CIN2, stronger effect = lower value
[92] = locus YPR135W, strain CTF4, stronger effect = lower value

Measured: normalized growth

CCCCCCCCCCCCSc1ncn[nH]1
active: [21] 0.443 | [24] 0.511 | [26] 0.135 | [27] 0.254 | [28] 0.209 | [29] 0.294 | [31] 0.279 | [36] 0.297 | [41] 0.479 | [42] 0.566 | [43] 0.447 | [49] 0.523 | [51] 0.444 | [54] 0.478 | [59] 0.439 | [61] 0.542 | [62] 0.556 | [63] 0.556 | [65] 0.318
inactive: [1] 0.985 | [2] 0.976 | [3] 0.968 | [4] 0.973 | [5] 0.971 | [6] 0.977 | [7] 0.976 | [8] 0.975 | [9] 0.969 | [10] 0.976 | [11] 0.735 | [12] 0.975 | [13] 0.98 | [14] 0.968 | [15] 0.734 | [16] 0.645 | [17] 0.88 | [18] 0.971 | [19] 0.981 | [20] 0.977 | [22] 0.977 | [23] 0.817 | [25] 0.595 | [30] 0.978 | [32] 0.939 | [33] 0.728 | [34] 0.975 | [35] 0.738 | [37] 0.821 | [38] 0.85 | [39] 0.976 | [40] 0.731 | [44] 0.789 | [45] 0.976 | [46] 0.771 | [47] 0.975 | [48] 0.986 | [50] 0.981 | [52] 0.978 | [53] 0.972 | [55] 0.973 | [56] 0.723 | [57] 0.84 | [58] 0.655 | [60] 0.984 | [64] 0.982 | [66] 0.972 | [67] 0.991 | [68] 0.973 | [69] 0.983 | [70] 0.975

CCCCCCCCCCCCSc1nnc(N)s1
inactive: [71] 1.01 | [72] 0.994 | [8] 1.05 | [73] 1.01 | [74] 1 | [75] 0.999 | locus YGR229C, strain SMI1, stronger effect = lower value 0.977 | [26] 0.964 | [76] 1.02 | locus YJL187C, strain SWE1, stronger effect = lower value 0.995 | [77] 0.984 | [78] 1.01 | [79] 0.981 | [80] 0.991 | [81] 0.953 | [82] 1 | [83] 1.12 | [84] 0.996 | [85] 0.968 | locus YMR307W, strain GAS1, stronger effect = lower value 0.933 | [86] 1.02 | [87] 0.976 | [88] 0.983 | [89] 1.02 | [90] 1.02 | [91] 0.978 | [92] 1.21

NC(=NS(=O)(=O)c1cc(Cl)c(Oc2ccc([N+](=O)[O-])cc2Cl)c(Cl)c1)c1cccnc1
inactive: [71] 1 | [72] 0.993 | [8] 0.976 | [73] 0.948 | [74] 1.01 | [75] 1 | [26] 0.924 | [76] 1.01 | [77] 1 | [78] 0.992 | [79] 1.09 | [80] 1.01 | [81] 1.05 | [82] 1.09 | [83] 1.01 | [84] 0.997 | [85] 0.95 | locus YNL128W, strain TEP1, stronger effect = lower value 1.02 | [86] 0.992 | [87] 1.02 | [88] 1.01 | [89] 1.01 | [90] 0.912 | [91] 1.01 | [92] 0.96

N/C(=N/OC(=O)c1ccc([N+](=O)[O-])cc1)c1c(Cl)cccc1Cl
inactive: [1] 0.939 | [2] 0.946 | [3] 0.949 | [4] 0.941 | [5] 0.967 | [6] 0.958 | [7] 0.948 | [8] 0.975 | [9] 0.952 | [10] 0.938 | [11] 0.91 | [12] 0.955 | [13] 0.94 | [14] 0.944 | [15] 0.764 | [16] 0.936 | [17] 0.805 | [18] 0.935 | [19] 0.953 | [20] 0.95 | [21] 0.825 | [22] 0.942 | [23] 0.848 | [24] 0.71 | [27] 0.536 | [28] 0.872 | [30] 0.94 | [32] 0.973 | [33] 0.863 | [34] 0.942 | [36] 0.642 | [37] 1.02 | [38] 0.924 | locus YKL101W, strain HSL1, stronger effect = lower value 0.911 | [39] 0.935 | [40] 0.758 | [42] 0.898 | [43] 0.69 | [44] 0.883 | [45] 0.941 | [46] 0.905 | [47] 0.921 | [48] 0.958 | [49] 0.881 | [50] 0.954 | [51] 0.578 | [52] 0.915 | [53] 0.954 | [55] 0.938 | [56] 0.936 | [57] 0.919 | [58] 0.746 | [60] 0.954 | [61] 0.7 | [62] 0.693 | [63] 0.671 | [64] 0.955 | [66] 0.955 | [67] 0.984 | [68] 0.979 | [69] 0.982 | [70] 0.942
active: [25] 0.465 | [26] 0.268 | [29] 0.449 | [31] 0.418 | [35] 0.598 | [41] 0.661 | [54] 0.613 | [59] 0.57 | [65] 0.733
